39 compounds from PubChem BioAssay (Tox21) can be followed below.

Where “and” joins values, the source holds several entries; their conditions need not be identical. Identical values can stand only once. Records with an inconclusive call do not appear. A call without a number means that no potency is given here. Where a structure was tested more than once in an assay, its records may differ in their call. Calls of active or inactive are those of the source. The call rests on the fitted dose curve; in most records, active means well fitted curve in the direction sought with a large enough effect in the repeat runs; inconclusive means weak or mixed curves; inactive means no such curve, though single readings can be large; an effect the other way counts as inactive or inconclusive.
Potency means the concentration at half of the fitted maximal effect.

The first test is described as follows: qHTS RealTime-Glo MT Cell Viability Assay in HepG2 cells - 32 hour (AID 1224877). Further: nearly all actives have a fitted effect of over 55% in size. Conditions: RealTime-Glo luminescence; series mostly up to 76.8 µM; activity change, negative = cytotoxic: at the top concentration. The gist of the method:
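Compound treatment began 5 h after plating HepG2 cells (600/well) with NanoLuc luciferase and prosubstrate. Plates stayed at 37 C for 40 h; luminescence was captured at six time points, 0 h through 40 h.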
For orientation: Quantitative high-throughput screening tests each substance at several concentrations.
For the compound `CC1=CCC(C(C)(C)O)CC1` (stereo not drawn), the Potency result was “inactive”.
For the compound `Nc1ncn([C@@H]2O[C@H](CO)[C@@H](O)[C@H]2O)c(=O)n1`, the Potency entry was “inactive”.
The same measure, in the same setting: in the case of `CCOC(=O)C(C#N)=C(c1ccccc1)c1ccccc1` it was “inactive”; in that of `CCC(C)(O)CCCC(C)C` (stereo not drawn), “inactive”.
On the same count and under the same terms, the same measure for `CCCCNS(=O)(=O)c1ccccc1`: “inactive”; for `CC(C)CC(C)(O)C#CC(C)(O)CC(C)C` (stereo not drawn): “inactive”; for `c1ccc2c(c1)c1cccc3ccc4cccc2c4c31`: “inactive”.
Regarding `O=C(/C=C/c1ccccc1)OCc1ccccc1`, the Potency result was “inactive”.
The same measure, in the same setting: in the case of `CC(C)(C)NC(=O)[C@H]1CC[C@H]2[C@@H]3CC[C@H]4NC(=O)C=C[C@]4(C)[C@H]3CC[C@]12C` it was “inactive”.
`CCCc1c(OCCCCc2nn[nH]n2)ccc(C(C)=O)c1O`: the Potency result is “inactive”.
Regarding `CCCCCCCCCCCO`, the Potency entry is “inactive”.
As for `COc1ccc(OC)c(C(O)CNC(=O)CN)c1` (stereo not drawn), the Potency result was “inactive”.
For the compound `COC(=O)Nc1nc2ccc(S(=O)c3ccccc3)cc2[nH]1` (stereo not drawn), the Potency result is “inactive”.
For `Cc1ncc[nH]1`, the Potency result is “inactive”.
For the compound `Cc1ccc(C(=O)c2cc(O)c(O)c([N+](=O)[O-])c2)cc1`, the “activity change, negative = cytotoxic” value is -12.2% [at 35.3 µM] (inactive).
`CN1C(C(=O)Nc2ccccn2)=C(O)c2ccccc2S1(=O)=O`: the Potency entry was “inactive”.
In the case of `Cc1c(OCC(F)(F)F)ccnc1CS(=O)c1nc2ccccc2[nH]1` (stereo not drawn), the Potency result is “inactive”.
For `Nc1ccc(Nc2ccccc2)cc1`, the Potency result was “inactive”.
Regarding `COc1cc([C@@H]2c3cc4c(cc3[C@H](O)[C@H]3COC(=O)[C@H]23)OCO4)cc(OC)c1OC`, the Potency result was “inactive”.
With `CC(C)OC=O`, the Potency result is “inactive”.
For the compound `OC(CCl)CCl`, the Potency result is “inactive”.
Turning to `CC(C)OB(OC(C)C)OC(C)C`, the Potency entry is “inactive”.
`C[Si](C)(C)O[Si](C)(C)C`: the Potency entry was “inactive”.
For the compound `c1cc(-c2ccncc2)ccn1`, the “activity change, negative = cytotoxic” value is -1.53% (inactive).
For the compound `NNc1ccc(C(=O)O)cc1`, the Potency result was “inactive”.
In the case of `O=C(OCc1ccccc1)c1ccccc1O`, the Potency result is “inactive”.
In the case of `NC=O`, the Potency result is “inactive”.
For the compound `Cc1cc2nc3c(=O)[nH]c(=O)nc-3n(C[C@H](O)[C@H](O)[C@H](O)CO)c2cc1C`, the Potency result was “inactive”.
With `Nc1ncnc2nc[nH]c12`, the Potency entry was “inactive”.
In the case of `CC(CCC(=O)O)(c1ccc(O)cc1)c1ccc(O)cc1`, the Potency entry was “inactive”.
In the case of `C=C(C)C1CC=C(C)CC1` (stereo not drawn), the Potency result was “inactive”.
With `Cc1[nH]c(=O)c(C#N)cc1-c1ccncc1`, the Potency result was “inactive”.
Still for that read-out and setting: in the case of `O=C(c1ccccc1)c1ccc(O)cc1O` it was “inactive”; in that of `CCCCCCCCCC(=O)OC`, “inactive”; in that of `Cc1cccc(C(=O)O)c1`, “inactive”.
Same read-out and setting: in the case of `c1ccc(Nc2ccccc2)cc1` it was 38.9 µM (active) and inactive; in that of `CCCC(=O)O`, “inactive”; in that of `O=[N+]([O-])c1ccc2c(c1)Cc1ccccc1-2`, “inactive”.
On the same count and under the same terms, in the case of `OCCO` it was “inactive”.

Another test is described as follows: A CellTox Green Cytotoxicity Assay to monitor cytotoxicity in HepG2 cells - 24 hour (AID 1224878). Further: nearly all actives have a fitted effect of over 45% in size. Conditions: CellTox Green fluorescence; series mostly up to 76.8 µM; cytotoxicity: at the top concentration. Summed up: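 Read-out is fluorescence of a cyanine dye excluded from live cells that stains DNA of dead HepG2 cells, with signal proportional to cytotoxicity. Plates were read at 0, 8, 16, 24, 32 and 40 h after compound addition.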
For `CC1=CCC(C(C)(C)O)CC1` (stereo not drawn), the Potency result is “inactive and 21.9 µM (active)”.
For the compound `Nc1ncn([C@@H]2O[C@H](CO)[C@@H](O)[C@H]2O)c(=O)n1`, the Potency result is “inactive”.
As for `CCOC(=O)C(C#N)=C(c1ccccc1)c1ccccc1`, the Potency entry was “inactive”.
Consider `CCC(C)(O)CCCC(C)C` (stereo not drawn), for which the Potency result is “inactive”.
Turning to `CCCCNS(=O)(=O)c1ccccc1`, the Potency result was “inactive”.
As to `CC(C)CC(C)(O)C#CC(C)(O)CC(C)C` (stereo not drawn), the Potency entry was “inactive”.
The same measure, in the same setting: in the case of `c1ccc2c(c1)c1cccc3ccc4cccc2c4c31` it was “inactive”.
With `O=C(/C=C/c1ccccc1)OCc1ccccc1`, the Potency entry is “inactive”.
With `CC(C)(C)NC(=O)[C@H]1CC[C@H]2[C@@H]3CC[C@H]4NC(=O)C=C[C@]4(C)[C@H]3CC[C@]12C`, the Potency result is “inactive”.
Regarding `CCCc1c(OCCCCc2nn[nH]n2)ccc(C(C)=O)c1O`, the Potency entry is “inactive”.
As for `CCCCCCCCCCCO`, the Potency result is “inactive”.
Consider `COc1ccc(OC)c(C(O)CNC(=O)CN)c1` (stereo not drawn), for which the Potency result is “inactive”.
Same read-out and setting: in the case of `COC(=O)Nc1nc2ccc(S(=O)c3ccccc3)cc2[nH]1` (stereo not drawn) it was “inactive and 10.7 µM (active)”.
Take `Cc1ncc[nH]1`: the Potency result was “inactive”.
Take `Cc1ccc(C(=O)c2cc(O)c(O)c([N+](=O)[O-])c2)cc1`: the Potency entry was “inactive”.
With `CN1C(C(=O)Nc2ccccn2)=C(O)c2ccccc2S1(=O)=O`, the Potency result was “inactive”.
The same measure, in the same setting: the same measure for `Cc1c(OCC(F)(F)F)ccnc1CS(=O)c1nc2ccccc2[nH]1` (stereo not drawn): “inactive”; for `Nc1ccc(Nc2ccccc2)cc1`: “inactive”.
`COc1cc([C@@H]2c3cc4c(cc3[C@H](O)[C@H]3COC(=O)[C@H]23)OCO4)cc(OC)c1OC`: the “cytotoxicity” value was 2.55% [at 35.3 µM] (inactive).
As for `CC(C)OC=O`, the “cytotoxicity” value is -2.76% (inactive).
Take `OC(CCl)CCl`: the Potency entry was “inactive”.
Turning to `CC(C)OB(OC(C)C)OC(C)C`, the Potency result is “inactive”.
The same measure, in the same setting: the same measure for `C[Si](C)(C)O[Si](C)(C)C`: “inactive”; for `c1cc(-c2ccncc2)ccn1`: “inactive”; for `NNc1ccc(C(=O)O)cc1`: “inactive”.
As for `O=C(OCc1ccccc1)c1ccccc1O`, the Potency result was “inactive”.
As for `NC=O`, the Potency result was “inactive”.
`Cc1cc2nc3c(=O)[nH]c(=O)nc-3n(C[C@H](O)[C@H](O)[C@H](O)CO)c2cc1C`: the Potency is 43.2 µM (active) and 40.5 µM (active) and 11.7 µM (active).
`Nc1ncnc2nc[nH]c12`: the “cytotoxicity” value was 6.86% [at 35.3 µM] (inactive).
Regarding `CC(CCC(=O)O)(c1ccc(O)cc1)c1ccc(O)cc1`, the Potency entry was “inactive”.
Turning to `C=C(C)C1CC=C(C)CC1` (stereo not drawn), the Potency result is “inactive”.
With `Cc1[nH]c(=O)c(C#N)cc1-c1ccncc1`, the “cytotoxicity” value is 15.6% [at 35.3 µM] (inactive).
Turning to `O=C(c1ccccc1)c1ccc(O)cc1O`, the Potency result is “inactive and 38.9 µM (active)”.
In the case of `CCCCCCCCCC(=O)OC`, the Potency entry is “inactive”.
Turning to `Cc1cccc(C(=O)O)c1`, the Potency result was “inactive”.
For the compound `c1ccc(Nc2ccccc2)cc1`, the Potency is 43.6 µM (active).
With `CCCC(=O)O`, the Potency entry is “inactive”.
Regarding `O=[N+]([O-])c1ccc2c(c1)Cc1ccccc1-2`, the Potency entry is “inactive”.
With `OCCO`, the Potency entry is “inactive”.
